Measurements from PubChem BioAssay (NCI).
The panel holds about 83,000 compounds, 20% with a hit somewhere; the sample as a whole holds those more often.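 Note: values are percent growth. 100 is the growth of untreated cells, values between 100 and 0 indicate rising inhibition; between -100 and 0 indicates cell death.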 A number with no mark means an inactive call. Activity calls are given as the source filed them. How the source made its calls: active means growth percent below 10; inactive means the rest.

Key:
Assay in all cases: NCI-60 one-dose screen, 48 h (100 = growth as untreated, 0 = no growth, -100 = all killed)
Conditions in all cases: 10 µM unless noted
NCI-H23 lung = system: NCI-H23 lung
NCI-H322M lung = system: NCI-H322M lung
HOP-62 NSCLC = system: HOP-62 NSCLC
NCI-H460 lung = system: NCI-H460 lung
HOP-92 NSCLC = system: HOP-92 NSCLC
NCI-H522 lung = system: NCI-H522 lung
A549/ATCC NSCLC = system: A549/ATCC NSCLC
786-0 renal = system: 786-0 renal
COLO 205 colon = system: COLO 205 colon
DU-145 prostate = system: DU-145 prostate
K-562 leukemia = system: K-562 leukemia
MALME-3M melanoma = system: MALME-3M melanoma
MDA-MB-231 breast = system: MDA-MB-231 breast
RXF 393 renal = system: RXF 393 renal
SF-268 CNS = system: SF-268 CNS
SF-295 CNS = system: SF-295 CNS
SF-539 CNS = system: SF-539 CNS
UACC-257 melanoma = system: UACC-257 melanoma
M14 melanoma = system: M14 melanoma
HCT-15 colon = system: HCT-15 colon

| SMILES | growth (NCI-H23 lung) | growth (NCI-H322M lung) | growth (HOP-62 NSCLC) | growth (NCI-H460 lung) | growth (HOP-92 NSCLC) | growth (NCI-H522 lung) | growth (A549/ATCC NSCLC) | growth (786-0 renal) | growth (COLO 205 colon) | growth (DU-145 prostate) | growth (K-562 leukemia) | growth (MALME-3M melanoma) | growth (MDA-MB-231 breast) | growth (RXF 393 renal) | growth (SF-268 CNS) | growth (SF-295 CNS) | growth (SF-539 CNS) | growth (UACC-257 melanoma) | growth (M14 melanoma) | growth (HCT-15 colon) |
| --- | --- | --- | --- | --- | --- | --- | --- | --- | --- | --- | --- | --- | --- | --- | --- | --- | --- | --- | --- | --- |
| COC(=O)/C(CCC=C(C)C)=C1\[C@@H](OC(C)=O)C[C@@]2(C)[C@H]1CC(=O)N[C@H]1[C@@]3(C)CCNC(=O)[C@@H](C)[C@@H]3CC[C@@]12C | 99.2% | 98.3% | 106% | 109% | 106% | 96.6% | 106% | 96.2% | 109% | 107% | 101% | 101% | 102% | 112% | 101% | 101% | 103% | 104% | 98.5% | 106% |
| CCCCOCc1cc(CN2CCN(C)CC2)c(O)c2ncccc12 | 60% | 53.9% | 32.9% | 21.9% | 57.9% | 24.9% | 35.9% | 38.1% | 85.4% | 63.9% | 50.7% | 93.4% | 47.1% | 69% | 47.9% | 58.5% | 53.3% | 51.4% | 41.2% | 25.6% |
| Cn1nc(C(C)(C)C)cc1NC(=O)Cc1ccc(/C=C2\C(=O)Nc3ccccc32)cc1 | 41.1% | 84.8% | 74.3% | 67.8% | 59.5% | 45% | 57.6% | 72.1% | 80.2% | 56.6% | 22.3% | 58% | 66.4% | 70.9% | 63.1% | 51.7% | 54.9% | 41.4% | 56.5% | 48.4% |
| NC(=O)CSc1nc(-c2ccc(F)cc2)cc(-c2ccco2)n1 | 98.7% | 99.9% | 108% | 110% | 101% | 94.5% | 104% | 105% | 111% | 111% | 103% | 110% | 98.3% | 118% | 104% | 102% | 110% | 109% | 98% | 107% |
| Fc1ccc(Oc2ccc(Nc3ncnc4onc(-c5ccccc5)c34)cc2)cc1 | 104% | 87.9% | 105% | 102% | 88.8% | 90.5% | 90.1% | 97.3% | 122% | 95.2% | 113% | 93.2% | 70.7% | 115% | 83% | 99.7% | 90.1% | 88.3% | 104% | 103% |
| COc1c(B(O)O)cccc1-c1nc2ccc3n[nH]c(F)c3c2c2c1CCCC2 | 92.9% | 92.6% | 66.3% | 47.2% | 78.6% | 59.4% | 66% | 69.5% | 93.2% | 77.7% | 92.9% | 119% | 28.9% | 24.1% | 50.5% | 80% | 25.1% | 121% | 104% | 85.3% |
| Clc1ccc(COc2ccc(Nc3ncnc4onc(-c5ccccc5)c34)cc2)cc1 | 87.1% | 82.8% | 91.2% | 61% | 82.9% | 71.3% | 82.8% | 90.7% | 93.5% | 72.7% | 89.9% | 92.7% | 76.5% | 95.5% | 89.2% | 93.7% | 97% | 85.6% | 76% | 84.2% |
| COc1ccc(C2C3=C(COC3=O)N(CCO)c3cc4c(cc32)CCC4)cc1OC (stereo not given) | 29.8% | 35.3% | 31.6% | -15.1% (active) | 91.9% | -33.7% (active) | 19.5% | 26.7% | 14.9% | -28.1% (active) | 14.7% | 42.8% | 24.7% | -42.7% (active) | 49.1% | -2.08% (active) | -20.4% (active) | 43.6% | -18.4% (active) | 21.8% |
